According to PubChem BioAssay (NCI):
The panel holds about 79,000 compounds, 15% with a hit somewhere; the sample as a whole holds those more often. Values without a mark were called inactive. Calls of active or inactive are those of the source. No stated cut-off is given here; in the data, active means growth inhibition above about 70%; inactive means the rest.

test: NCI Yeast Anticancer Drug Screen. Data for the bub3 strain (AID 167); conditions: S. cerevisiae bub3 mutant strain, at 11.0 µM, hits give high values
How it was run: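 In this screen, a yeast mutant lacking normal mitotic checkpoint function is challenged with compound. Relative growth versus vehicle gives the inhibition value.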

SMILES	growth inhibition
O=C(O)c1ccccc1.[Ag]	99% (active)
CC(=O)[O-].O=C([CH-]C(=O)c1ccccc1)c1ccccc1.O=C([CH-]C(=O)c1ccccc1)c1ccccc1.[Sm+3]	84% (active)
C=C[C@H]1CN2CC[C@H]1C[C@@H]2[C@@H](O)c1ccnc2ccccc12	1%
O=c1c2ccccc2[se]n1-c1cccnc1	81% (active)
[Pt].c1ccc(P(CCP(c2ccccc2)c2ccccc2)CCP(c2ccccc2)c2ccccc2)cc1	26%
CC12CCC(C1)C(C)(C)C2OC(=O)c1ccccc1N (stereo unspecified)	9%
OC1(c2ccccc2)CC2CCC(C1)N2CCCC(O)(c1ccccc1)c1ccccc1 (stereo unspecified)	5%
COC(=O)C(F)C(Br)C(=O)OC (stereo unspecified)	98% (active)
CCCCCCCCCC[Se]C#N	-2%
CNCC(O)c1ccc(O)c(O)c1.[Pt].c1ccc([PH+](c2ccccc2)c2ccccc2)cc1.c1ccc([PH+](c2ccccc2)c2ccccc2)cc1	-3%
Nc1nc(N)c(-c2ccc(Cl)c(Cl)c2)c(CP(Cl)(Cl)(Cl)Br)n1	42%
Cc1ccc(P(c2ccc(C)cc2)c2ccc(C)cc2)cc1	57%
CC1CC(C)CC(C)C(O)/C(C#N)=C/C=C/CC(C2CCCC2C(=O)O)OC(=O)CC(O)C(C)C1 (stereo unspecified)	98% (active)

same assay, conditions: S. cerevisiae bub3 mutant strain, at 33.0 µM, hits give high values

SMILES	growth inhibition
O=C(O)c1ccccc1.[Ag]	99% (active)
CC(=O)[O-].O=C([CH-]C(=O)c1ccccc1)c1ccccc1.O=C([CH-]C(=O)c1ccccc1)c1ccccc1.[Sm+3]	97% (active)
C=C[C@H]1CN2CC[C@H]1C[C@@H]2[C@@H](O)c1ccnc2ccccc12	1%
O=c1c2ccccc2[se]n1-c1cccnc1	98% (active)
[Pt].c1ccc(P(CCP(c2ccccc2)c2ccccc2)CCP(c2ccccc2)c2ccccc2)cc1	96% (active)
CC12CCC(C1)C(C)(C)C2OC(=O)c1ccccc1N (stereo unspecified)	23%
OC1(c2ccccc2)CC2CCC(C1)N2CCCC(O)(c1ccccc1)c1ccccc1 (stereo unspecified)	30%
COC(=O)C(F)C(Br)C(=O)OC (stereo unspecified)	99% (active)
CCCCCCCCCC[Se]C#N	5%
CNCC(O)c1ccc(O)c(O)c1.[Pt].c1ccc([PH+](c2ccccc2)c2ccccc2)cc1.c1ccc([PH+](c2ccccc2)c2ccccc2)cc1	75% (active)
Nc1nc(N)c(-c2ccc(Cl)c(Cl)c2)c(CP(Cl)(Cl)(Cl)Br)n1	56%
Cc1ccc(P(c2ccc(C)cc2)c2ccc(C)cc2)cc1	78% (active)
CC1CC(C)CC(C)C(O)/C(C#N)=C/C=C/CC(C2CCCC2C(=O)O)OC(=O)CC(O)C(C)C1 (stereo unspecified)	98% (active)
